About 79,000 compounds went through this panel and 15% of them were active in at least one assay; those are over-represented in the sample as a whole. Calls of active or inactive are those of the source. No stated cut-off is given here; in the data, active means growth inhibition above about 70%; inactive means the rest.
How the values were obtained:
[1] = NCI Yeast Anticancer Drug Screen. Data for the rad52 strain (AID 147);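 further: 0% = growth of vehicle-treated control cultures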; conditions: S. cerevisiae rad52 mutant growth inhibition, stronger effect = higher value
How it was run: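 The repair-mutant yeast strain was incubated with compounds, then growth was read and inhibition derived relative to vehicle.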

[2] = NCI Yeast Anticancer Drug Screen. Data for the wt1 strain (AID 149);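 further: 0% = growth of vehicle-treated wt1 cultures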; conditions: S. cerevisiae wt1 strain (SPY 50644) growth inhibition, stronger effect = higher value
How it was run: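 Using yeast strain wt1, compound-induced growth inhibition was determined against vehicle-treated cultures.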

[3] = NCI Yeast Anticancer Drug Screen. Data for the rad50EPP+ strain (AID 151);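 further: 0% = growth of vehicle-treated control cultures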; conditions: S. cerevisiae rad50 mutant strain, stronger effect = higher value
How it was run: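 Vehicle-normalised growth inhibition; rad50EPP+ yeast strain, altered in DNA damage repair, compound-treated.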

[4] = NCI Yeast Anticancer Drug Screen. Data for the mgt1 strain (AID 153); conditions: S. cerevisiae mgt1 mutant growth inhibition, stronger effect = higher value
How it was run: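 Vehicle-normalized growth inhibition is determined in mgt1 yeast, a strain selected for a defined alteration in DNA repair or cell cycle control.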

[5] = NCI Yeast Anticancer Drug Screen. Data for the rad50 strain (AID 155);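 further: 0% = growth of vehicle-only cultures of the same strain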; conditions: S. cerevisiae rad50 strain growth inhibition, stronger effect = higher value
How it was run: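 Relative growth inhibition (compound vs vehicle) was measured in yeast with a defined repair-gene alteration.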

[6] = NCI Yeast Anticancer Drug Screen. Data for the mec2-1 strain (AID 157); conditions: S. cerevisiae mec2-1 strain, stronger effect = higher value
How it was run: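 Mutant yeast (mec2-1) grown with compound; growth inhibition relative to vehicle control reported.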

[7] = NCI Yeast Anticancer Drug Screen. Data for the rad14 strain (AID 159);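 further: 0% = growth of vehicle-treated control cultures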; conditions: S. cerevisiae rad14 strain growth inhibition, stronger effect = higher value
How it was run: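 Screen for anticancer potential: a yeast strain altered in DNA damage repair is grown with compound, and reduced growth is quantified against vehicle controls.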

[8] = NCI Yeast Anticancer Drug Screen. Data for the sgs1 mgt1 strain (AID 161);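 further: 0% = growth of cultures given vehicle only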; conditions: S. cerevisiae sgs1 mgt1 strain, stronger effect = higher value
How it was run: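 Percent growth inhibition was derived by comparing compound-exposed mutant yeast with vehicle-exposed cultures. The strain carries alterations in DNA damage repair.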

[9] = NCI Yeast Anticancer Drug Screen. Data for the CLN2oe strain (AID 163);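 further: 0% = growth of vehicle-only control cultures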; conditions: S. cerevisiae CLN2oe strain, stronger effect = higher value
How it was run: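 Compounds are applied to yeast harbouring a defined cell-cycle control change; reduced growth compared with vehicle-treated controls gives the value.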

[10] = NCI Yeast Anticancer Drug Screen. Data for the cln2 rad14 strain (AID 165);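 further: 0% = growth equal to vehicle treated cultures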; conditions: S. cerevisiae cln2 rad14 strain, stronger effect = higher value
How it was run: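 Readout is yeast growth inhibition versus vehicle-treated controls, using a strain with cln2 and rad14 alterations exposed to compound.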

[11] = NCI Yeast Anticancer Drug Screen. Data for the bub3 strain (AID 167); conditions: S. cerevisiae bub3 mutant strain, stronger effect = higher value
How it was run: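 Screening used yeast with an engineered genetic alteration affecting cell cycle control. Compound-exposed cultures were compared with vehicle cultures, and reduced growth was taken as inhibition.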

[12] = NCI Yeast Anticancer Drug Screen. Data for the wt2 strain (AID 169);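 further: 0% = growth of vehicle-treated yeast cultures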; conditions: S. cerevisiae wt2 strain growth inhibition, stronger effect = higher value
How it was run: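 Against vehicle-treated controls, the growth of yeast exposed to each compound was compared, and the inhibition was recorded.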

[13] = NCI Yeast Anticancer Drug Screen. Data for the mlh1 strain (AID 171);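 further: 0% = growth of vehicle-treated control cultures of the same strain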; conditions: S. cerevisiae mlh1 strain growth inhibition, stronger effect = higher value
How it was run: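 Measured: yeast growth. Reference: vehicle-treated controls. Organism: strain with a defined alteration affecting DNA damage repair or cell cycle control, treated with compound.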

[14] = NCI Yeast Anticancer Drug Screen. Data for the sgs1 strain (AID 173);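 further: 0% = growth of vehicle-only control cultures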; conditions: S. cerevisiae sgs1 mutant, stronger effect = higher value
How it was run: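 Each compound was added to cultures of the altered yeast strain. Growth was recorded, and inhibition was derived by comparison with vehicle controls.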

[15] = NCI Yeast Anticancer Drug Screen. Data for the mlh1 rad18 strain (AID 175); conditions: S. cerevisiae mlh1 rad18 strain growth inhibition, stronger effect = higher value
How it was run: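 Genetically defined yeast (DNA repair-deficient) exposed to compounds; growth inhibition determined relative to vehicle.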

[16] = NCI Yeast Anticancer Drug Screen. Data for the rad18 strain (AID 177); conditions: S. cerevisiae rad18 mutant growth inhibition, stronger effect = higher value
How it was run: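 Vehicle-treated cultures served as the baseline for scoring compound-induced growth inhibition in DNA-repair-mutant yeast.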

[17] = at 5.0 µM (retest, dose inferred, filed as 0.5)
[18] = at 50.0 µM (retest, dose inferred, filed as 5.0)

Measured: growth inhibition

CCCCN1C(=O)N(c2ccc(OCC)cc2)C2N(CCCC)C1C(C)(C)C2(C)C (stereo not drawn)
inactive: [1]; at 1.2 µM -6% | [1]; at 3.7 µM -13% | [1]; at 11.0 µM 3% | [1]; at 33.0 µM 30% | [2]; at 1.2 µM -3% | [2]; at 3.7 µM 3% | [2]; at 11.0 µM 9% | [2]; at 33.0 µM 19% | [2]; at 100.0 µM 52% | [3]; at 1.2 µM -7% | [3]; at 3.7 µM -6% | [3]; at 11.0 µM 7% | [3]; at 33.0 µM 19% | [3]; at 100.0 µM 30% | [4]; at 1.2 µM -4% | [4]; at 3.7 µM -7% | [4]; at 11.0 µM -6% | [4]; at 33.0 µM -7% | [4]; at 100.0 µM 5% | [5]; at 1.2 µM -17% | [5]; at 3.7 µM -18% | [5]; [17] 0% | [5]; at 11.0 µM 9% | [5]; at 33.0 µM 35% | [5]; [18] 50% | [5]; at 50.0 µM 49.6% | [6]; at 1.2 µM -5% | [6]; at 3.7 µM -4% | [6]; [17] 4% | [6]; at 11.0 µM -5% | [6]; at 33.0 µM -5% | [6]; [18] 62% | [6]; at 50.0 µM 19.9% | [6]; at 100.0 µM 22% | [7]; at 1.2 µM -1% | [7]; at 3.7 µM -6% | [7]; at 11.0 µM -6% | [7]; at 33.0 µM 15% | [8]; [17] 12% | [8]; at 50.0 µM 65.3% | [9]; at 1.2 µM -10% | [9]; at 3.7 µM -9% | [9]; at 11.0 µM -10% | [9]; at 33.0 µM -10% | [9]; at 100.0 µM 0% | [10]; [17] -3% | [10]; [18] 13% | [10]; at 50.0 µM 21.1% | [11]; at 1.2 µM -9% | [11]; at 3.7 µM -7% | [11]; [17] -2% | [11]; at 11.0 µM -12% | [11]; at 33.0 µM -11% | [11]; [18] 24% | [11]; at 50.0 µM 27.9% | [11]; at 100.0 µM 25% | [12]; at 1.2 µM -3% | [12]; at 3.7 µM 4% | [12]; at 11.0 µM 12% | [12]; at 33.0 µM 26% | [13]; at 1.2 µM -6% | [13]; at 3.7 µM -11% | [13]; at 11.0 µM -9% | [13]; at 33.0 µM -3% | [14]; at 1.2 µM -2% | [14]; at 3.7 µM -2% | [14]; at 11.0 µM 20% | [14]; at 33.0 µM 57% | [15]; [17] 13% | [15]; at 50.0 µM 54.1% | [16]; at 1.2 µM -7% | [16]; at 3.7 µM 0% | [16]; at 11.0 µM 27%
active: [1]; at 100.0 µM 86% | [5]; at 100.0 µM 84% | [7]; at 100.0 µM 72% | [8]; [18] 82% | [12]; at 100.0 µM 91% | [13]; at 100.0 µM 79% | [14]; at 100.0 µM 95% | [15]; [18] 84% | [16]; at 33.0 µM 74% | [16]; at 100.0 µM 93%

Source: PubChem BioAssay (NCI)
